Sampled rows, rich in hits. Any-hit rate of the full collection: about 3.4%.
PGC1a acetyl inh – lowers PGC1a acetylation signal in U2OS cells; hit rate 0.17% among 350,000; inhibition, % at 15.6 µM; AlphaScreen anti-acetyl-lysine; with virally co-expressed GCN5 acetyltransferase;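 active = every replicate shows inhibition of at least 40%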;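 also: 0% = neutral control wells and 100% = positive control wells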
EWS-Fli block – inhibitors of EWS/Fli oncoprotein transcriptional activity | A673 NR0B1-luciferase reporter, viability-normalised | inhibition, % at 12.6 µM | hit rate 0.67% among 350,000;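 active = mean inhibition of at least 50% after viability correction, with every replicate also passing that limit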;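 also: firefly luciferase signal divided by Alamar Blue viability fluorescence both relative to DMSO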
LGR2 inh – Drosophila LGR2 receptor signaling inhibition; inhibition, % at 9.99 µM; HEK293 LGR2, CRE-luciferase, bursicon-stimulated, 4 h; hit rate 0.35% among 380,000;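 active = drop in luminescence signal, shown as inhibition above about 50% in the replicate tests, limit read from the data, passing the limit was not always enough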;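 also: agonist challenge used bursicon conditioned medium at about half maximal strength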
PAX8 reporter – lowers PAX8-driven luciferase in RMG-I cells; RMG-I TPO-luciferase reporter, SteadyGlo, 24 h; AID 652154; hit rate 1.2% among 360,000; inhibition, % at 12.6 µM;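 active = mean replicate inhibition at least 60% with every replicate also reaching 60%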;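 also: luciferase light reporting Pax8 driven TPO promoter activity; plate controls were median of neutral control wells for no effect and mitoxantrone controls for full effect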
Ecoli rRNA inh – selective bacterial rRNA inhibition in E. coli; hit rate 1.6% among 350,000; GFP signal change (wild-type ribosome), % (no concentration beside the values); E. coli WT GFP vs humanized-ribosome RFP mutants, fluorescence, 24 h; active compounds read low; DMSO median 0, no signal -100;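 active = significant combined selectivity score with lowered wild-type GFP, culture density cut under 30%, mutant RFP and density less affected; inactive = any of these conditions unmet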
SIRT5 inh – inhibitors of human sirtuin-5 desuccinylase | hit rate 1.1% among 330,000 | inhibition, % at 15 µM | Purified SirT5, succinyl-peptide AMC, trypsin-coupled fluorescence | Q9NXA8; in the data active = inhibition above about 15%
Target sequence (Q9NXA8 whole entry, looked up): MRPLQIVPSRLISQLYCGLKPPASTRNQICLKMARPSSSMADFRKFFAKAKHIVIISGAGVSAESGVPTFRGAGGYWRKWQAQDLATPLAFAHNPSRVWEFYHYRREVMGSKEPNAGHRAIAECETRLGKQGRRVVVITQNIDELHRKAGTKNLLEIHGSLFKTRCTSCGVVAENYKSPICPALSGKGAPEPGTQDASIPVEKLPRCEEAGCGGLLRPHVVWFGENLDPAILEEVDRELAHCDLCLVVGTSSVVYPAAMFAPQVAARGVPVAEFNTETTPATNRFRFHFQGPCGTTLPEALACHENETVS
* marks the source's active call; other numbers are inactive results; · = no result given; ! = a repeat was not active.

SMILES | PGC1a acetyl inh | EWS-Fli block | LGR2 inh | PAX8 reporter | Ecoli rRNA inh | SIRT5 inh
COc1ccc(NC(=S)N2CCC(C(=O)c3ccc(F)cc3)CC2)c(OC)c1 | · | -27 | 20 | 5 | -8 | 25*
O=C(O)COc1ccc(/C=C2\SC(=Nc3ccccc3)N(c3ccccc3)C2=O)cc1 | · | 11 | 9 | 18 | 5 | -5
COc1ccc(CN2CC3(CCN(C(=O)C4CCC4)CC3)c3c(n(C)c4cc(OC)ccc34)[C@@H]2CO)cc1 | · | · | · | · | 0 | ·
C[C@H]1CN([C@@H](C)CO)C(=O)c2cccc(NC(=O)Nc3ccc(C(F)(F)F)cc3)c2O[C@H]1CN(C)S(=O)(=O)c1ccc(F)cc1 | -8 | -16 | -4 | -3 | 1 | 16*
COCC#Cc1cnc2c(c1)C(=O)N([C@@H](C)CO)C[C@@H](C)[C@@H](CN(C)C(=O)c1ccc(F)cc1)O2 | 1 | -9 | 1 | · | 1 | 31*
Cc1cc(Cl)ccc1NC(=S)N1CCN(C(=O)c2ccco2)CC1 | -7 | 6 | 12 | · | -37* | 5
Brc1ccccc1CN1CCN(Cc2c[nH]c3ccccc23)CC1 | · | 45 | 4 | 63* | -23* | -6
CCCCCCn1cc(CN2CC(N3CCSCC3)CS2(=O)=O)nn1 (stereo not drawn) | · | -1 | 12 | -15 | 4 | 17*
O=C(Cn1cc(C(F)(F)F)ccc1=O)Nc1ccc2c(c1)OCO2 | 1 | 0 | -11 | 95* | 3 | ·
CN(C)CC#Cc1ccc([C@@H]2[C@H]3CN(C(=O)c4cccc(F)c4)CC(=O)N3[C@H]2CO)cc1 | 4 | 0 | -3 | -30 | -2 | -10
C[C@@H]1CN([C@@H](C)CO)C(=O)Cc2cc(NS(=O)(=O)c3ccc(F)cc3)ccc2O[C@@H]1CN(C)Cc1ccc(-c2ccccc2)cc1 | -13 | 35 | -13 | -21 | 3 | ·
COc1cc(C(=O)NC(=S)N(CCc2ccccc2)CCc2ccccc2)cc(OC)c1OC | -4 | · | 16 | 75* | · | ·
COc1ccc(-c2nnc(SCc3ccccc3F)o2)cc1 | -6 | · | · | · | · | ·
C[C@H]1CN([C@@H](C)CO)C(=O)c2cc(-c3ccncc3)cnc2O[C@H]1CN(C)C(=O)NC1CCCC1 | 10 | 0 | -13 | · | -3 | -2
O=C(c1cc(COc2ccc(F)cc2Cl)on1)N1CCCC(c2ccccc2)C1 (stereo not drawn) | 10 | 1 | · | 12 | -21 | -7
O=C(Nc1ccc(F)cc1)N1CC(=O)N2[C@H](C1)[C@@H](c1ccc(C#CC3CC3)cc1)[C@@H]2CO | -6 | 2 | 11 | -10 | -27 | -3
CC1CCCN(S(=O)(=O)c2ccc(NC(=O)CNC3CCCC3)cc2)C1 (stereo not drawn) | · | 4 | -10 | 4 | 1 | 8
C[C@@H]1CCCCO[C@H](CN(C)S(=O)(=O)c2cccs2)[C@@H](C)CN([C@@H](C)CO)C(=O)c2cc(NC(=O)Nc3ccc(C(F)(F)F)cc3)ccc2O1 | 15 | 15 | 9 | 75* | 2 | 6
O=[N+]([O-])c1cccc(S(=O)(=O)N/N=C\c2ccc3c(c2)OCO3)c1 | · | · | -58 | -49 | 8 | 20*
O=C(Nc1ccccc1)[C@@H]1[C@@H](CO)[C@@H]2Cn3c(cccc3=O)[C@@H]2N1CC1CC1 | · | 7 | -7 | · | -1 | 16*
Oc1ccc(C[C@H]2CN([C@@H](Cc3cccc(O)c3)CN3CCC[C@@H]3CN3C(=S)NC[C@@H]3Cc3ccccc3)C(=S)N2CC2CCCCC2)cc1 | -29 | 31 | 38 | 75* | 11 | -7
O=S(=O)(c1cccc2cccnc12)N1CCN(Cc2ccc(OCCO)cc2)CC1 | 7 | 3 | · | -2 | · | -2
O=C(N/N=C\c1c(O)ccc2ccccc12)c1ccc(Cn2cccn2)o1 | 1 | · | 5 | 67* | · | ·
O=C(NCC[C@H]1CC[C@@H](NS(=O)(=O)c2cccc(F)c2)[C@H](CO)O1)C1CC1 | 2 | -8 | -4 | -1 | 1 | -2
C#Cc1ccc([C@H]2C=C(C(=O)NCc3ccccc3)O[C@@H](OCC)[C@@H]2CCCO)cc1 | -3 | 20 | 7 | 6 | -34 | 21*!
SMILES | PGC1a acetyl inh | EWS-Fli block | LGR2 inh | PAX8 reporter | Ecoli rRNA inh | SIRT5 inh
C[C@H](CO)N1C[C@H](C)[C@@H](CN(C)Cc2ccncc2)OCCCC[C@H](C)Oc2ccc(NC(=O)Nc3ccc4c(c3)OCO4)cc2C1=O | 6 | 7 | 0 | -26 | 0 | 16*
c1ccc2c(CSc3ncnc4nc[nH]c34)cccc2c1 | · | 6 | 4 | 9 | -31* | -5
C[C@H]1CN([C@@H](C)CO)C(=O)Cc2cc(NC(=O)C3CC3)ccc2O[C@H]1CN(C)C(=O)Nc1ccc2c(c1)OCO2 | 14 | 1 | -10 | -3 | 2 | 0
O=C(C[C@@H]1C[C@@H]2c3cc(NC(=O)C4CCC4)ccc3O[C@@H]2[C@@H](CO)O1)NCc1ccc(-c2ccccc2)cc1 | 80* | 10 | 12 | 70* | -7 | -6
O=C(OCn1ncc(Br)c(Br)c1=O)c1ccccc1Cl | -3 | · | 27 | · | -20* | 6
C[C@@H]1CN([C@H](C)CO)C(=O)c2c(c3ccccc3n2C)-c2ccccc2CO[C@@H]1CN(C)S(=O)(=O)c1ccc(C(F)(F)F)cc1 | -20 | 9 | 53* | 93* | 5 | 32*
Cc1cc(C)n(CCc2nc(-c3ccco3)cs2)n1 | -30 | -10 | 1 | · | 15 | 8
C[C@H](CO)N1C[C@H](C)[C@H](CN(C)Cc2ccc(C(=O)Nc3ccccc3N)cc2)Oc2c(NS(=O)(=O)c3cccs3)cccc2C1=O | 37 | 22 | -10 | · | -4 | 3
Cc1[nH][nH]c(=O)c1C(c1ccccc1[N+](=O)[O-])C(C#N)C#N (stereo not drawn) | 10 | 14 | -1 | 10 | 8 | 1
C=CCNC(=O)[C@@H]1[C@H]2C(=O)O[C@H](c3ccccc3)[C@H](c3ccccc3)N2[C@H](c2ccccc2OCCO)[C@@]12C(=O)N(C(=O)OCCOC)c1ccc(C#CC3=CCCCC3)cc12 | · | 11 | · | 68* | · | 3
CCOc1ccc2oc(C(=O)N(C)CC(=O)Nc3ccc(OCC)c(OCC)c3)c(C)c2c1 | -8 | -2 | 0 | 5 | -28* | 3
COc1cc(OC)c(OC)cc1/C=C/c1cc(C(=O)O)c2ccccc2n1 | · | 7 | 6 | -12 | -30* | -1
CSc1nnc(NC(=O)c2ccc3c(c2)OCO3)s1 | 0 | 62* | 67* | -98 | 25 | -4
C[C@H]1CN([C@@H](C)CO)C(=O)Cc2cc(NC(=O)Nc3ccc(C(F)(F)F)cc3)ccc2O[C@H]1CN(C)CC1CCCCC1 | -18 | 0 | -6 | -7 | · | -4
O=C(C[C@H]1CC[C@H](NS(=O)(=O)c2ccccc2)[C@H](CO)O1)N1CCN(c2ccccc2)CC1 | 11 | · | -14 | -13 | -1 | -1
C[C@H]1CN([C@@H](C)CO)C(=O)c2cc(-c3cncnc3)cnc2O[C@@H]1CN(C)C(=O)Cc1ccccn1 | 6 | 5 | -11 | · | 4 | 0
Cc1ccc(S(=O)(=O)/N=C2/NC(=O)/C(=C\c3ccco3)S2)cc1 | 5 | · | · | · | · | ·

Screening data (PubChem BioAssay)
